Source: PubChem
WRN inhibitor: qHTS for Inhibitors of WRN Helicase. Bifunctional 3'-5' exonuclease/ATP-dependent helicase WRN (Homo sapiens), Q14191. WRN helicase unwinding, fluorescent forked duplex, kinetic. Potency, µM (top dose mostly 114 µM), actives largely listed as inhibitors. hit rate 0.46% among 360,000; further: nearly all actives have a fitted effect of over 55% in size
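Kinetic red-fluorescence monitoring (525/598 nm) tracks WRN helicase activity after 100 nM fluorophore-quencher forked duplex and 2 mM ATP are added to 20 nM enzyme pretreated 15 min at room temperature with compound.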
Pol beta inh: qHTS Assay for Inhibitors of DNA Polymerase Beta | P06746 | Pol beta primer extension/strand displacement, fluorescence kinetic | Potency, µM (doses to about 114 µM), hits mostly inhibitors | hit rate 1.3% among 340,000
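Pol beta (10 nM) was preincubated with compound for 15 min at room temperature. The reaction was then started with 50 nM substrate and read immediately and after a further 10 min at room temperature.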
L3MBTL1 inh: qHTS Assay for the Inhibitors of L3MBTL1 | AID 485360, 2010 | Potency, µM (top dose mostly 57.1 µM), most hits filed as inhibitors | hit rate 0.66% among 230,000 | AlphaScreen L3MBTL1–H3K9me1 peptide binding | Lethal(3)malignant brain tumor-like protein 1 (Homo sapiens), Q9Y468; further: nearly all actives have a fitted effect of over 60% in size
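L3MBTL1 50 nM + b-AHA-H3(1-15)K9me1 75 nM, 30 min RT; compound added, 30 min RT; streptavidin donor/Ni-chelate acceptor beads 10 ug/mL each final, 30 min RT dark; AlphaScreen read.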
POLK inh: qHTS for Inhibitors of Polymerase Kappa. DNA polymerase kappa (Homo sapiens), Q9UBT6. purified Pol kappa, fluorescent DNA synthesis assay, 10 min. Potency, µM (doses to about 107 µM), actives largely listed as inhibitors. hit rate 0.53% among 400,000. AID 588579, 2011
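10 nM Pol kappa preincubated 15 min at room temperature with compounds, then reaction started with substrate at 50 nM final. Fluorescence read kinetically at 0 and 10 min; buffer-only wells served as negative control.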
Pol iota inh: qHTS for Inhibitors of Polymerase Iota; AID 588590, 2011; DNA polymerase iota (Homo sapiens), Q9UNA4; Potency, µM (titrated, usually from 115 µM), actives largely listed as inhibitors; hit rate 1% among 390,000; Pol iota fluorescent replication assay, 10 min
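Fluorescent replication assay read twice, at 0 min and 10 min after adding 50 nM (final) substrate. Enzyme (10 nM) and compounds were first incubated 15 min at room temperature; enzyme-free buffer wells were negative controls.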
POLH inh: qHTS for Inhibitors of Polymerase Eta; recombinant Pol eta, fluorescent DNA replication assay; Potency, µM (titrated, usually from 114 µM), actives largely listed as inhibitors; hit rate 1.2% among 390,000; AID 588591, 2011
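Pol eta at 10 nM preincubated with compounds 15 min at room temperature; reaction started with fluorescent substrate (50 nM final) and read kinetically at 0 and 10 min.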
Hits are given with their value; [ ] = dose if it differs, or a comment. Shown are actives, neighbours in structure and some others; about 2.5% of the full set was active somewhere. The call rests on the fitted dose curve; in most records, active means well fitted curve in the direction sought with a large enough effect; inconclusive means small, poorly fitted or top-dose-only effect, or another doubt; inactive means no such curve, though single readings can be large; an effect the other way counts as inactive or inconclusive.

For CCCC[n+]1ccn(-c2nc3ccccc3nc2[N-]S(=O)(=O)c2ccccc2)c1 the results were WRN inhibitor inactive, Pol beta inh inactive, POLK inh inactive, Pol iota inh inconclusive and POLH inh inactive.
Cc1ccc(C(=O)N/C(=C/c2ccco2)C(=O)O)cc1 was read as WRN inhibitor inactive, Pol beta inh inactive, L3MBTL1 inh inactive, POLK inh inactive, Pol iota inh inactive and POLH inh inactive.
CCN(CC(=O)Nc1ccc(NC(C)=O)cc1)C(=O)CSc1nnc(-c2ccco2)n1CC was read as WRN inhibitor inactive, L3MBTL1 inh inactive, POLK inh inactive, Pol iota inh inactive and POLH inh inactive.
Screening Clc1nc(Cl)nc(-c2cn(-c3ccccc3)c3ccccc23)n1 returned WRN inhibitor inactive, Pol beta inh 20µM, L3MBTL1 inh inactive, POLK inh inactive, Pol iota inh inactive and POLH inh inactive.
`O=C(CCN1CCc2ccccc2C(c2ccccc2)C1)c1ccc2c(c1)OCCO2` (stereo not drawn) gave WRN inhibitor 44.7µM, Pol beta inh inactive, POLK inh inactive, Pol iota inh inconclusive and POLH inh inactive.
Oc1ccc2ccccc2c1N=Nc1ccc(F)cc1 was read as WRN inhibitor inactive, Pol beta inh inactive, L3MBTL1 inh inconclusive, POLK inh inactive, Pol iota inh inactive and POLH inh inactive.
CN(C)S(=O)(=O)c1cccc(NC(=O)COC(=O)/C=C/c2ccc(Br)o2)c1 was read as WRN inhibitor inactive[11.6 µM], Pol beta inh inconclusive, L3MBTL1 inh inactive, POLK inh inconclusive, Pol iota inh 44.7µM and POLH inh inconclusive.
For COc1ccc(-n2c(=O)c3c4c(sc3n(Cc3cc(=O)n5c(C)cccc5n3)c2=O)CCC4)c(OC)c1 the results were Pol beta inh inactive, POLK inh inactive, Pol iota inh 79.4µM and POLH inh inconclusive.
Screening COc1cccc(N2CCN(C(=O)c3ccc4ccccc4c3)CC2)c1 returned WRN inhibitor inactive, L3MBTL1 inh inactive, POLK inh inactive, Pol iota inh inactive and POLH inh inactive.
For COc1ccccc1Nc1nn2c(=O)c3ccc(C(=O)NCc4cccs4)cc3nc2s1 the results were Pol beta inh inconclusive, POLK inh inactive, Pol iota inh inactive and POLH inh inconclusive.
`CCCC(=O)N1CCCC(c2nc(-c3cccs3)no2)C1` (stereo not drawn) gave WRN inhibitor inactive, Pol beta inh inactive, POLK inh inactive, Pol iota inh inactive and POLH inh inactive.
`O=C(O)COc1ccccc1C(Nc1cccnc1)c1cc(Cl)c2cccnc2c1O` (stereo not drawn) gave WRN inhibitor inconclusive, Pol beta inh inactive, POLK inh inconclusive, Pol iota inh inconclusive and POLH inh 79µM.
Screening COc1ccc(/C=C2/CCC(CN3CCOCC3)C2=O)cc1 (stereo not drawn) returned WRN inhibitor 14.1µM, POLK inh inactive, Pol iota inh inconclusive and POLH inh inconclusive.
Screening CN(C)C(=O)CSc1nnc(-c2ccc(S(=O)(=O)N3CCCC3)cc2)n1C returned WRN inhibitor inactive, Pol beta inh inactive, POLK inh inconclusive, Pol iota inh inconclusive and POLH inh 89µM.
For O=C(CSc1ccc(Cl)cc1)Nc1ccc(-c2nc3ccccc3[nH]2)cc1 the results were WRN inhibitor inactive, Pol beta inh 31.6µM, L3MBTL1 inh inactive, POLK inh inactive, Pol iota inh inactive and POLH inh inconclusive.
Screening O=C(O)c1ccc(COc2ccccc2[N+](=O)[O-])o1 returned WRN inhibitor inactive[11.6 µM], Pol beta inh inconclusive, L3MBTL1 inh inconclusive, POLK inh inactive, Pol iota inh inactive and POLH inh 13µM.
Cc1ccc(-c2nc3ccccc3s2)cc1NC(=S)NC(=O)/C=C/c1ccco1 was read as WRN inhibitor inconclusive, Pol beta inh inconclusive, L3MBTL1 inh inactive, POLK inh inactive, Pol iota inh inconclusive and POLH inh 20µM.
For CC(=O)c1cccc(NC(=O)Cn2cc(C(=O)c3cccc(Cl)c3)c(=O)c3ccc(C)nc32)c1 the results were Pol beta inh inactive, POLK inh inactive, Pol iota inh 89µM and POLH inh inactive.
CC(C)C(=O)Nc1ccc(C(=O)NNC(=O)C(c2ccccc2)c2ccccc2)cc1 was read as WRN inhibitor inactive[11.6 µM], Pol beta inh inconclusive, L3MBTL1 inh inactive, POLK inh inactive, Pol iota inh 79µM and POLH inh inactive.
For O=c1c2ccccc2nc2c3ccccc3c(NCCN3CCOCC3)nn12 the results were Pol beta inh 40µM and L3MBTL1 inh inactive.
For CCc1ccc(NC(=O)C2CCN(S(=O)(=O)c3ccc4c(c3)N(C(C)=O)CCO4)CC2)cc1 the results were WRN inhibitor inactive, Pol beta inh inactive, POLK inh inactive, Pol iota inh inactive and POLH inh inactive.
`CCOc1cccc2cc(-c3nnc(NCc4ccc5c(c4)OCO5)s3)c(=O)oc12` gave WRN inhibitor inactive, Pol beta inh inconclusive, L3MBTL1 inh inactive, POLK inh inactive, Pol iota inh inactive and POLH inh 4µM.
For O=c1nc2n(-c3ccccc3F)c3ccccc3cc-2c(=O)[nH]1 the results were Pol beta inh inactive, POLK inh inactive, Pol iota inh inconclusive and POLH inh inactive.
Screening Nc1nc(-c2cc(O)ccc2[N+](=O)[O-])cc(-c2ccccc2)c1[N+](=O)[O-] returned WRN inhibitor inactive[11.6 µM], Pol beta inh inactive, L3MBTL1 inh inactive, POLK inh inactive, Pol iota inh inconclusive and POLH inh 89µM.
`COc1ccc(-n2cnc3cc(NCc4cccs4)ccc32)cc1` gave WRN inhibitor inactive, Pol beta inh inactive, L3MBTL1 inh inconclusive, POLK inh inactive, Pol iota inh inactive and POLH inh inactive.
Screening Cn1cnc(S(=O)(=O)N2CCN(c3cccc(Cl)c3)CC2)c1 returned WRN inhibitor inactive, Pol beta inh inactive, POLK inh inactive, Pol iota inh inactive and POLH inh inactive.
